Screens (PubChem BioAssay)
Pol eta inh-1 – qHTS for Inhibitors of Polymerase Eta; recombinant Pol eta, fluorescent DNA replication assay; Potency, µM (highest dose often 114 µM), usual class: inhibitors; 390,000 tested, 1.2% active; AID 588591, 2011; DNA polymerase eta (Homo sapiens), Q9Y253
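Fluorescent replication assay: 50 nM final substrate added after a 15 min room-temperature compound preincubation with 10 nM enzyme. Signal taken at 0 min and again at 10 min.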
POLI inh – qHTS for Inhibitors of Polymerase Iota; DNA polymerase iota (Homo sapiens), Q9UNA4; Pol iota fluorescent replication assay, 10 min; Potency, µM (doses to about 115 µM), actives largely listed as inhibitors; 390,000 tested, 1% active
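Fluorescent replication assay read twice, at 0 min and 10 min after adding 50 nM (final) substrate. Enzyme (10 nM) and compounds were first incubated 15 min at room temperature; enzyme-free buffer wells were negative controls.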
FEN1 inh – qHTS Assay for the Inhibitors of Human Flap endonuclease 1 (FEN1) | Potency, µM (top dose mostly 114 µM), hits mostly inhibitors | 390,000 tested, 0.35% active | P39748 | Recombinant FEN1 flap cleavage, fluorescence, 15 min; note: nearly all actives have a fitted effect of over 65% in size
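With each library titrated from low to high concentration, compounds met 10 nM FEN1 for 15 min at room temperature before 50 nM substrate was added; readings at 0 and 15 min fed four-parameter Hill curve fits.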
WRN inhibitor – qHTS for Inhibitors of WRN Helicase | AID 651768, 2012 | 360,000 tested, 0.46% active | Potency, µM (series often up to 114 µM), actives largely listed as inhibitors | Bifunctional 3'-5' exonuclease/ATP-dependent helicase WRN (Homo sapiens), Q14191 | WRN helicase unwinding, fluorescent forked duplex, kinetic; note: nearly all actives have a fitted effect of over 55% in size
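Screening of the MLSMR collection measured strand separation of a quenched forked DNA duplex (100 nM) by 20 nM WRN with 2 mM ATP, all final. Compounds were preincubated with enzyme 15 min at room temperature.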
Pol kappa inh-1 – qHTS for Inhibitors of Polymerase Kappa | DNA polymerase kappa (Homo sapiens), Q9UBT6 | Potency, µM (top dose mostly 107 µM), hits mostly inhibitors | purified Pol kappa, fluorescent DNA synthesis assay, 10 min | AID 588579, 2011 | 400,000 tested, 0.53% active
Target sequence (Q9UBT6 whole entry, looked up): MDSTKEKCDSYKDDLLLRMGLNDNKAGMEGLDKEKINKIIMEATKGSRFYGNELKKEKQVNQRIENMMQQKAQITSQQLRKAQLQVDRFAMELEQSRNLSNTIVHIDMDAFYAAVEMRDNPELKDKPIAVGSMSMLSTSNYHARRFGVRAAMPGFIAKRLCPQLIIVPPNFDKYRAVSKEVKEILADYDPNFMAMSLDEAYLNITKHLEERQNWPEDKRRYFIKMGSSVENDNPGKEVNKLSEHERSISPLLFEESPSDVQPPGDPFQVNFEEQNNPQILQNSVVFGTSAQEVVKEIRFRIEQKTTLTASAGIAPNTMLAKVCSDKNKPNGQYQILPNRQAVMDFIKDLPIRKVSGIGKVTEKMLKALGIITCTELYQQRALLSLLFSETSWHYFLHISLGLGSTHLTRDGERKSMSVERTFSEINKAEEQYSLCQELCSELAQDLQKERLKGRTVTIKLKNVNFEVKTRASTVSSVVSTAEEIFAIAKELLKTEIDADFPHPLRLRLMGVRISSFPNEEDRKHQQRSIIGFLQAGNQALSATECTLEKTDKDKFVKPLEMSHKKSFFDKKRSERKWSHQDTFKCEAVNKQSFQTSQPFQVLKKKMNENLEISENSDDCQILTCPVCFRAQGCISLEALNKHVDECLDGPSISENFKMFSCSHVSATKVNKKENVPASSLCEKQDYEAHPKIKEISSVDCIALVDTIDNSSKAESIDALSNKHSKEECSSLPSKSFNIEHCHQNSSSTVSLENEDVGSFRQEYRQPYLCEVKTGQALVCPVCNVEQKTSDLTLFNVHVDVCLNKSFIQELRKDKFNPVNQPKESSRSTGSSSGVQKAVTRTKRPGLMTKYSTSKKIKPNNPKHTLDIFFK
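Pol kappa 10 nM + cpd, 15 min RT; start w/ substrate 50 nM final; fluorescence kinetic read, 0 and 10 min. Neg ctrl: buffer, no enzyme.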
POLB inh – qHTS Assay for Inhibitors of DNA Polymerase Beta; P06746; Pol beta primer extension/strand displacement, fluorescence kinetic; Potency, µM (titrated, usually from 114 µM), most hits filed as inhibitors; 340,000 tested, 1.3% active; AID 485314, 2010
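Kinetic readout of DNA synthesis with strand displacement by Pol beta. Compound and 10 nM enzyme sit 15 min at room temperature; 50 nM substrate starts the reaction, read immediately and at 10 min.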
GALK inh confirm – Confirmation Assay for Inhibitors of Human Galactokinase (GALK); shares compounds with Pol eta inh-1; purified GALK, Kinase-Glo ATP depletion luminescence; Potency, µM (highest dose often 115 µM), actives largely listed as inhibitors; 150 tested, 70% active
GALK redox cs – Confirmatory Assay for Inhibitors of Human Galactokinase (GALK): Phenol-HRP redox assay counterscreen; shares compounds with Pol eta inh-1; Phenol red-HRP H2O2 redox cycling, absorbance 600 nm; Potency, µM (series often up to 115 µM), hits mostly inhibitors; 150 tested, 40% active; AID 2035, 2009
HEK293 tox – Secondary Assay for Inhibitors of Human Galactokinase (GALK): HEK-293 Cell Viability Assay | shares compounds with Pol eta inh-1 | HEK-293 viability, ATP luminescence (CellTiter-Glo), 24/48 h | Potency, µM (titrated, usually from 46.1 µM), actives largely listed as inhibitors | 170 tested, 10% active
Pol kappa inh-2 – qHTS for Inhibitors of Polymerase Kappa: Confirmatory Assay for Cherry-picked Compounds. shares compounds with Pol eta inh-1. purified Pol-kappa, fluorescent strand-displacement substrate. Potency, µM, most hits filed as inhibitors. 920 tested, 76% active
Pol eta inh-2 – qHTS for Inhibitors of Polymerase Eta: Confirmatory Assay for Cherry-picked Compounds. shares compounds with Pol eta inh-1. Pol eta primer extension, TAMRA/BHQ fluorescence, 10 min. Potency, µM, hits mostly inhibitors. 2,600 tested, 64% active. AID 720502, 2013
Large screens that a line does not name were inactive (follow-up assays come after a bar, where shown). Rows were chosen to be rich in hits. Some 2.4% of all compounds tested hit in one or more screens of this group. Calls come from the whole dose curve; as a rule, active = well fitted curve in the direction sought with a large enough effect; inconclusive = small, poorly fitted or top-dose-only effect, or another doubt; inactive = no such curve, though single readings can be large; an effect the other way counts as inactive or inconclusive.

CCOc1cc(C2NC(=O)NC(C)=C2C(C)=O)cc(Cl)c1OCC(=O)O (centres undefined)	Pol eta inh-1 22.4µM, POLI inh inconclusive, POLB inh inconclusive | Pol eta inh-2 inconclusive
O=C(Cn1cc(C(=O)c2ccco2)c2ccccc21)Nc1ccccc1	POLB inh inconclusive
COc1ccc2[nH]cc(CCO)c2c1	none (no result: Pol eta inh-1, POLI inh, FEN1 inh, WRN inhibitor, POLB inh)
CCS(=O)(=O)C1=NN2C(=N)/C(=C\c3ccc(OCCOc4cccc(OC)c4)c(OC)c3)C(=O)N=C2S1	Pol eta inh-1 35.5µM, POLI inh inconclusive, POLB inh 50.1µM | Pol kappa inh-2 inconclusive | Pol eta inh-2 inconclusive
Cn1nc(-c2ccc(OCC(=O)Nc3ccccc3)cc2)c2ccccc2c1=O	none
Cc1cc(C)c2oc(-c3ccc(C)c(NC(=S)NC(=O)c4cccs4)c3)nc2c1	none
CCN(CC)/[N+]([O-])=N/Oc1ccc([N+](=O)[O-])cc1[N+](=O)[O-]	none (no result: Pol eta inh-1, WRN inhibitor, POLB inh)
Cc1ccc(CCNC(=O)C2CC(=O)N(CCc3ccc(C)cc3)C2)cc1 (centres undefined)	none (no result: WRN inhibitor)
Cc1ccc(S(=O)(=O)Nc2nc(CN3CCOCC3)nc3sc(C(=O)O)c(C)c23)cc1	Pol eta inh-1 12.6µM (no result: POLI inh, FEN1 inh, Pol kappa inh-1, POLB inh) | Pol eta inh-2 30.1
Cc1ccc(N2CC(C(=O)Nc3cccc(C(=O)NC4CC4)c3)CC2=O)cc1 (centres undefined)	Pol eta inh-1 35.5µM, POLI inh inconclusive (no result: POLB inh) | Pol kappa inh-2 inconclusive
Cc1cc(S(=O)(=O)Nc2nc(CN3CCOCC3)nc3sc4c(c23)CCC4)cc(C)c1C	Pol eta inh-1 17.8µM, POLI inh 25.1µM, WRN inhibitor inconclusive, Pol kappa inh-1 inconclusive (no result: POLB inh) | Pol kappa inh-2 inconclusive | Pol eta inh-2 inconclusive
Cc1ccc2nc(/C(C#N)=C/c3ccc(-c4ccccc4C(=O)O)o3)[nH]c2c1	Pol eta inh-1 20µM, POLI inh inconclusive, FEN1 inh inconclusive, Pol kappa inh-1 inconclusive, POLB inh 22µM | Pol kappa inh-2 inconclusive
CC(=O)Nc1c(O)nc(SCC(=O)Nc2nnc(SCc3ccccc3)s2)[nH]c1=O	Pol eta inh-1 35.5µM, POLI inh 25.1µM, FEN1 inh inconclusive, Pol kappa inh-1 inconclusive | Pol eta inh-2 inconclusive
O=C(/C=C/c1ccco1)Nc1sc2c(c1C(=O)O)CCC2	Pol eta inh-1 79.4µM, POLI inh inconclusive, Pol kappa inh-1 inconclusive | Pol eta inh-2 inconclusive
C/C(=N\Nc1cccc(C(=O)O)c1)c1ccc(Cl)s1	Pol eta inh-1 20µM, POLI inh 35.5µM, Pol kappa inh-1 70.8µM, POLB inh 31.6µM | Pol eta inh-2 26.9
CC1CCc2c(sc(NC(=O)CSc3ncn[nH]3)c2C#N)C1 (centres undefined)	none
